In PubChem BioAssay (EPA / NIEHS) one finds outcome and AC50 data, which are given here for 6 compounds.

Records with an inconclusive call do not appear. Active and inactive are the calls of the source. How the source made its calls, unless noted: active means hit-call score of the fitted dose curve at least 0.9, where 1 is the maximum; inactive means score below 0.9.

In experiment [1] the target is human Peroxisome Proliferator-activated Receptor alpha (PPARa), PPARA (gene 5465) (UniProt Q07869). The experiment is described as follows: ATG_PPARa_TRANS: Attagene TRANS-FACTORIAL HepG2 Assay for human Peroxisome Proliferator-activated Receptor alpha (PPARa) (AID 2283001; active means hit-call score of the fitted dose curve at least 0.9, where 1 is the maximum). The procedure, abridged:
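Read-out is fluorescence of reporter cDNA fragments resolved by capillary electrophoresis after RT-PCR. Human HepG2 liver cells carried transfected PPARa-Gal4 chimera and GAL4-UAS reporter units, treated 24 h; activity scored as increase over DMSO.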

Read-out in experiment [2]: Intercellular Adhesion Molecule 1 (ICAM1), ICAM1 (gene 3383)
As to the kind of experiment: BSK_3C_ICAM1: BioMAP Diversity Plus: 3C Assay for Intercellular Adhesion Molecule 1 (ICAM1) Biomarker Activity (AID 2283003). The following applies: primary human endothelial cells (HUVEC); actives raise or lower the signal. The procedure, abridged:
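HUVEC primary cells stimulated under 3C conditions; ICAM1 measured by ELISA 24 h after compound dosing. Curves fitted bidirectionally against the DMSO baseline. Overt cytotoxicity checked by SRB staining of parallel cultures.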

Experiment [3] is described as follows: BSK_3C_Proliferation: Cell Proliferation Assessment in the BioMAP Diversity Plus: 3C Assay (AID 2283006).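 On AC50: potency may reflect either rise or fall in cell number versus DMSO.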 As to conditions: primary human endothelial cells (HUVEC). The essentials:
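Subconfluent HUVEC (3C system) cultured with chemical; relative cell number read at 48 h by sulforhodamine B total-protein staining (0.1% SRB after 10% TCA fixation, 560 nm). Bidirectional fit relative to DMSO.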

The target in experiment [4] is Peroxisome proliferator-activated receptor gamma (Homo sapiens) (UniProt P37231). As to the kind of experiment: ATG_PPARg_TRANS: Attagene TRANS-FACTORIAL HepG2 Assay for human Peroxisome Proliferator-activated Receptor-gamma (PPARg) (AID 2283007; active means hit-call score of the fitted dose curve at least 0.9, where 1 is the maximum). The procedure, abridged: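 Twenty-four hours after chemical dosing of transiently transfected HepG2 cells, isolated RNA was converted to cDNA, reporter sequences amplified and 6-FAM-labelled, then HpaI-digested and analysed by capillary electrophoresis. Signal increase against DMSO was fitted.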

The target in experiment [5] is Nuclear receptor subfamily 1 group I member 2 (Homo sapiens) (UniProt O75469). As to the kind of experiment: ATG_PXR_TRANS: Attagene TRANS-FACTORIAL HepG2 Assay for human Pregnane X Receptor (PXR) (AID 2283008; active means hit-call score of the fitted dose curve at least 0.9, where 1 is the maximum). The essentials:
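Fluorescence intensity of FAM-labelled, HpaI-digested reporter amplicons, separated by capillary electrophoresis, quantifies induction. HepG2 cells with PXR-Gal4 trans-reporter system were exposed 24 h; DMSO defines baseline.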

Read-out in experiment [6]: E-selectin (Homo sapiens) (UniProt P16581)
The experiment is described as follows: BSK_3C_Eselectin: BioMAP Diversity Plus: 3C Assay for Eselectin Biomarker Activity (AID 2283015).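 On outcome: cell surface E-selectin protein quantified by ELISA 24 h after dosing.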 As to conditions: primary human endothelial cells (HUVEC); actives raise or lower the signal. The essentials:
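Primary human umbilical vein endothelial cells (3C system) were dosed with chemical and cell-surface E-selectin measured by ELISA 24 h later. Bidirectional curve fitting used DMSO as negative control and baseline.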

Read-out in experiment [7]: Interleukin-1 alpha (IL1a), IL1A (gene 3552)
The experiment is described as follows: BSK_BE3C_IL1a: BioMAP Diversity Plus: BE3C Assay for Interleukin-1 alpha (IL1a) Biomarker Activity (AID 2283016). As to conditions: primary human bronchial epithelial cells; actives raise or lower the signal. The essentials: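 Human primary bronchial epithelial cells, 24 h chemical exposure; IL-1a quantified by ELISA, fitted bidirectionally against DMSO. Cytotoxicity assessed in parallel by SRB total-protein staining at the time of measurement.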

Read-out in experiment [8]: Monocyte Chemoattractant Protein-1 (MCP1), CCL2 (gene 6347)
The experiment is described as follows: BSK_3C_MCP1: BioMAP Diversity Plus: 3C Assay for Monocyte Chemoattractant Protein-1 (MCP1) Biomarker Activity (AID 2283017). As to conditions: primary human endothelial cells (HUVEC); actives raise or lower the signal. The procedure, abridged: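 Primary human umbilical vein endothelial cells (3C system) were exposed to test chemical for 24 h, after which MCP-1 was quantified by ELISA. Activity was fitted bidirectionally against DMSO as negative control and baseline.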

Read-out in experiment [9]: Monocyte Chemoattractant Protein-1 (MCP1), CCL2 (gene 6347)
The experiment is described as follows: BSK_4H_MCP1: BioMAP Diversity Plus: 4H Assay for Monocyte Chemoattractant Protein-1 (MCP1) Biomarker Activity (AID 2283018). As to conditions: primary human endothelial cells (HUVEC); actives raise or lower the signal. The essentials:
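Human umbilical vein endothelial cells (4H system) exposed to chemicals for 24 h in 96-well format. MCP-1 measured by ELISA; bidirectional fitting against DMSO, with SRB total-protein staining in parallel cultures for cytotoxicity.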

Read-out in experiment [10]: Human Leukocyte Antigen - DR isotype (HLADR), HLA-DRA (gene 3122)
The experiment is described as follows: BSK_3C_HLADR: BioMAP Diversity Plus: 3C Assay for Human Leukocyte Antigen - DR isotype (HLADR) Biomarker Activity (AID 2283019).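 On outcome: ELISA of cell-surface HLA-DR on HUVEC 24 h after dosing.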 The following applies: primary human endothelial cells (HUVEC); actives raise or lower the signal. The essentials:
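Primary human umbilical vein endothelial cells (3C system) were dosed with compound and cell-surface HLA-DR was quantified by ELISA at 24 h. Activity was fitted bidirectionally against DMSO as negative control and baseline.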

Read-out in experiment [11]: Interleukin-8 (IL8), CXCL8 (gene 3576)
As to the kind of experiment: BSK_3C_IL8: BioMAP Diversity Plus: 3C Assay for Interleukin-8 (IL8) Biomarker Activity (AID 2283020). The following applies: primary human endothelial cells (HUVEC); actives raise or lower the signal. The essentials:
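Primary human umbilical vein endothelial cells were dosed for 24 h. IL-8 was quantified by ELISA and fitted bidirectionally against DMSO. Cytotoxicity was assessed in parallel cultures by SRB staining at 560 nm.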

Read-out in experiment [12]: Monokine induced gamma interferon (MIG), CXCL9 (gene 4283)
As to the kind of experiment: BSK_3C_MIG: BioMAP Diversity Plus: 3C Assay for Monokine induced gamma interferon (MIG) Biomarker Activity (AID 2283021).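 On AC50: MIG protein level measured by immunoassay in the treated endothelial cultures.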 The following applies: primary human endothelial cells (HUVEC); actives raise or lower the signal. The procedure, abridged:
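HUVEC primary endothelial cultures dosed with chemical; MIG quantified by ELISA at 24 h. Data fitted bidirectionally against DMSO control, with parallel SRB total-protein staining for cytotoxicity.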

Experiment [13] addresses human Peroxisome Proliferator-activated Receptor delta (PPARd), PPARD (gene 5467) (UniProt Q03181). The experiment is described as follows: ATG_PPARd_TRANS: Attagene TRANS-FACTORIAL HepG2 Assay for human Peroxisome Proliferator-activated Receptor delta (PPARd) (AID 2283002; active means hit-call score of the fitted dose curve at least 0.9, where 1 is the maximum). The procedure, abridged: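 Cell-based TRANS reporter: HepG2, transient MRTU transfection, 24 h exposure. Readout = reporter mRNA (RT-PCR/CE, 6-FAM). Gain-of-signal fit vs DMSO control.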

Experiment [14] has as its target human RAR-related Orphan Receptor beta (RORb), RORB (gene 6096) (UniProt Q92753). The experiment is described as follows: ATG_RORb_TRANS: Attagene TRANS-FACTORIAL HepG2 Assay for human RAR-related Orphan Receptor beta (RORb) (AID 2283010; active means hit-call score of the fitted dose curve at least 0.9, where 1 is the maximum). The essentials: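 HepG2 cells transiently transfected with GAL4-UAS reporter units expressing chimeric NR-Gal4 protein; reporter mRNA measured 24 h after dosing by RT-PCR, 6-FAM labelling and capillary electrophoresis. Gain-of-signal fitted relative to DMSO baseline.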

In experiment [15] the target is human Retinoid X Receptor beta (RXRb), RXRB (gene 6257) (UniProt P28702). The experiment is described as follows: ATG_RXRb_TRANS: Attagene TRANS-FACTORIAL HepG2 Assay for human Retinoid X Receptor beta (RXRb) (AID 2283013; active means hit-call score of the fitted dose curve at least 0.9, where 1 is the maximum). The procedure, abridged: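 HepG2 cells were transiently transfected with multiplexed GAL4-UAS reporters and a chimeric RXRb-Gal4 construct, then exposed for 24 h. Reporter mRNA was quantified by RT-PCR, FAM labeling, HpaI digestion and capillary electrophoresis; gain of signal was scored against DMSO.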

For experiment [16], the target named is human RAR-related Orphan Receptor gamma (RORg), RORC (gene 6097) (UniProt P51449). The experiment is described as follows: ATG_RORg_TRANS: Attagene TRANS-FACTORIAL HepG2 Assay for human RAR-related Orphan Receptor gamma (RORg) (AID 2283011; active means hit-call score of the fitted dose curve at least 0.9, where 1 is the maximum). The essentials:
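Readout: reporter transcript induction (RT-PCR, fluorescent primer extension, capillary electrophoresis) after 24 h compound exposure of transiently transfected HepG2 cells carrying a RORg-Gal4 chimera and GAL4-UAS reporters; DMSO served as baseline, with increasing signal fitted.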

In experiment [17] the target is human Retinoic Acid Receptor beta (RARb), RARB (gene 5915) (UniProt P10826). As to the kind of experiment: ATG_RARb_TRANS: Attagene TRANS-FACTORIAL HepG2 Assay for human Retinoic Acid Receptor beta (AID 2283004; active means hit-call score of the fitted dose curve at least 0.9, where 1 is the maximum). The procedure, abridged:
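HepG2 cells transiently transfected with multiplexed GAL4-UAS reporter units expressing chimeric NR–Gal4 fusions; 24 h compound exposure. Reporter mRNA quantified by RT-PCR, 6-FAM labelling, HpaI digestion and capillary electrophoresis; gain-of-signal fitted against DMSO baseline.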

The target in experiment [18] is Retinoic acid receptor alpha (Homo sapiens) (UniProt P10276). As to the kind of experiment: ATG_RARa_TRANS: Attagene TRANS-FACTORIAL HepG2 Assay for human Retinoic Acid Receptor alpha (RARa) (AID 2283005; active means hit-call score of the fitted dose curve at least 0.9, where 1 is the maximum). The essentials:
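Reporter transcripts, measured by RT-PCR with fluorescent labeling and capillary electrophoresis after 24 h dosing, reflect activity of an exogenous human RARa–GAL4 fusion in transiently transfected HepG2. Fitted for increase relative to DMSO.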

Experiment [19] concerns the target Retinoic acid receptor RXR-alpha (Homo sapiens) (UniProt P19793). As to the kind of experiment: ATG_RXRa_TRANS: Attagene TRANS-FACTORIAL HepG2 Assay for human Retinoid X Receptor alpha (RXRa) (AID 2283012; active means hit-call score of the fitted dose curve at least 0.9, where 1 is the maximum). The procedure, abridged:
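HepG2 cells transiently transfected with GAL4-UAS reporter units and chimeric RXRa-Gal4 protein, treated 24 h. Reporter mRNA measured by RT-PCR, fluorescent labelling, HpaI digestion and capillary electrophoresis. Induction fitted against DMSO.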

Experiment [20] concerns the target human Thyroid Receptor alpha (THRa1), THRA (gene 7067) (UniProt P10827). The experiment is described as follows: ATG_THRa1_TRANS: Attagene TRANS-FACTORIAL HepG2 Assay for human Thyroid Receptor alpha (THRa1) (AID 2283014; active means hit-call score of the fitted dose curve at least 0.9, where 1 is the maximum). The essentials:
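HepG2 cells transiently transfected with multiplexed GAL4-UAS reporter units for exogenous chimeric THRa1-Gal4; reporter mRNA measured 24 h after dosing by RT-PCR, 6-FAM labelling, HpaI digestion and capillary electrophoresis. Gain-of-signal fitted versus DMSO baseline.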

E-selectin (Homo sapiens), sequence (P16581 whole entry, looked up): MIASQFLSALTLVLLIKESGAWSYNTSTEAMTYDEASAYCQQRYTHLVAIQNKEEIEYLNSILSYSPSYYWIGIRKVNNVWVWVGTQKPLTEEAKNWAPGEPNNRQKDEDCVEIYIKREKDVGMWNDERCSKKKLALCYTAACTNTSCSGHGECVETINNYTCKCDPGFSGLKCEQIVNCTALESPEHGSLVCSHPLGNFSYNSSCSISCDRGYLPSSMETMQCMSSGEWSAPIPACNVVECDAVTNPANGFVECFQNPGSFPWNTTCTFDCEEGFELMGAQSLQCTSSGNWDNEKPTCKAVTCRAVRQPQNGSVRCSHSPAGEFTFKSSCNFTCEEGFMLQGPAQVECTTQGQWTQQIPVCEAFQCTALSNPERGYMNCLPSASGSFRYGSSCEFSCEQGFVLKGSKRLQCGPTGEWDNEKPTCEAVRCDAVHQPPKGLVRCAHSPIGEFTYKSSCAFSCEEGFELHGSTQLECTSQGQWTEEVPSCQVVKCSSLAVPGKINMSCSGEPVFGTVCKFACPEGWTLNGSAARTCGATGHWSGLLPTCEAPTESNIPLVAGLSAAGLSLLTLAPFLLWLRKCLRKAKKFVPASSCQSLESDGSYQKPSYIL
Nuclear receptor subfamily 1 group I member 2 (Homo sapiens), sequence (O75469 whole entry, looked up, the tested form may be a part): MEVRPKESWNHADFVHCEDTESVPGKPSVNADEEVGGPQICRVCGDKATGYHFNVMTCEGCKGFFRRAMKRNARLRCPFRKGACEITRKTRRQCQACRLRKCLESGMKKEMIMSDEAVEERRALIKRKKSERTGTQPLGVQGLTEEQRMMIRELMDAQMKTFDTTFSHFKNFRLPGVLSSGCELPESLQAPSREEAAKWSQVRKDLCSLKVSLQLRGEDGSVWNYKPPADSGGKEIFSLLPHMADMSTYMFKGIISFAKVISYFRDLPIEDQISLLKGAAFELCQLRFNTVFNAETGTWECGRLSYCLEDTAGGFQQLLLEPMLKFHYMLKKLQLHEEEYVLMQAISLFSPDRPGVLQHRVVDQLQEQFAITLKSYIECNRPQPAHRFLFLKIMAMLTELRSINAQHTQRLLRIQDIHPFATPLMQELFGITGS
human Peroxisome Proliferator-activated Receptor delta (PPARd), PPARD (gene 5467), sequence (Q03181 whole entry, looked up): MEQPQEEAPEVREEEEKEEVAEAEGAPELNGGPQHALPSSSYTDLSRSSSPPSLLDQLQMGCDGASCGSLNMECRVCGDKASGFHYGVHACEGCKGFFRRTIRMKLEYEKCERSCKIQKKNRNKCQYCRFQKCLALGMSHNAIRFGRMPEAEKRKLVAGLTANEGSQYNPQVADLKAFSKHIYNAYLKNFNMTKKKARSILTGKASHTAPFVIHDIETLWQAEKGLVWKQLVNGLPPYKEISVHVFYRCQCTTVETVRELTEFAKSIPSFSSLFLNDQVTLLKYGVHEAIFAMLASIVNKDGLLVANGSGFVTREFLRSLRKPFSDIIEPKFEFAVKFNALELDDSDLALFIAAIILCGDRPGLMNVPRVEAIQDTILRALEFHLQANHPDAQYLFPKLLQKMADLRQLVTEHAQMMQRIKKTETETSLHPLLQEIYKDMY
human Thyroid Receptor alpha (THRa1), THRA (gene 7067), sequence (P10827 whole entry, looked up, the tested form may be a part): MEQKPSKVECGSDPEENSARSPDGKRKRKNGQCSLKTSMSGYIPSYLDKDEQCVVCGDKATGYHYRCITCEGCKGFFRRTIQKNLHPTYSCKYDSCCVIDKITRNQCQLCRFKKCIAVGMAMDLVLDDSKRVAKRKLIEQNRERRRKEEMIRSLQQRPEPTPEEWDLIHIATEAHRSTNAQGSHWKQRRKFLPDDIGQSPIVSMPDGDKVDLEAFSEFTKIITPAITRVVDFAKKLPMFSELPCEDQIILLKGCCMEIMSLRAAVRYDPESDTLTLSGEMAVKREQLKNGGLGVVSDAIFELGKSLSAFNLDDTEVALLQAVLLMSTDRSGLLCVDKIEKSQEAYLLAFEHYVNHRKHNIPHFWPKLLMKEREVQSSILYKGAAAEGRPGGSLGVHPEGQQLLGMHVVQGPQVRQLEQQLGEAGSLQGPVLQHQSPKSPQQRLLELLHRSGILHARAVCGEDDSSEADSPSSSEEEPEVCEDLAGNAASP
Peroxisome proliferator-activated receptor gamma (Homo sapiens), sequence (P37231 whole entry, looked up): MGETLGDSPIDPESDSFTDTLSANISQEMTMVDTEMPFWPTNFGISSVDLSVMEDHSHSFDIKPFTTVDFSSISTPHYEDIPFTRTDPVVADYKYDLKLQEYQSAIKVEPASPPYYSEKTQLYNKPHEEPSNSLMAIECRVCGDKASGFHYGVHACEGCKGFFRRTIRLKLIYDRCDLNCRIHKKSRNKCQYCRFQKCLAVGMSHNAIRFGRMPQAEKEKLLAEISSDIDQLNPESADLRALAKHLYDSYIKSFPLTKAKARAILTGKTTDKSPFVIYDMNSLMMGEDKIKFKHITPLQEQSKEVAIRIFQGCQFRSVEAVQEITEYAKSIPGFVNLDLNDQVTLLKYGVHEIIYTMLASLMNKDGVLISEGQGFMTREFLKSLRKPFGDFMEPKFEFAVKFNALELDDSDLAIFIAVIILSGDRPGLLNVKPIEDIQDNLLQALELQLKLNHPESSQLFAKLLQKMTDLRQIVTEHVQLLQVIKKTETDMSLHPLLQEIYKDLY
human RAR-related Orphan Receptor gamma (RORg), RORC (gene 6097), sequence (P51449 whole entry, looked up, the tested form may be a part): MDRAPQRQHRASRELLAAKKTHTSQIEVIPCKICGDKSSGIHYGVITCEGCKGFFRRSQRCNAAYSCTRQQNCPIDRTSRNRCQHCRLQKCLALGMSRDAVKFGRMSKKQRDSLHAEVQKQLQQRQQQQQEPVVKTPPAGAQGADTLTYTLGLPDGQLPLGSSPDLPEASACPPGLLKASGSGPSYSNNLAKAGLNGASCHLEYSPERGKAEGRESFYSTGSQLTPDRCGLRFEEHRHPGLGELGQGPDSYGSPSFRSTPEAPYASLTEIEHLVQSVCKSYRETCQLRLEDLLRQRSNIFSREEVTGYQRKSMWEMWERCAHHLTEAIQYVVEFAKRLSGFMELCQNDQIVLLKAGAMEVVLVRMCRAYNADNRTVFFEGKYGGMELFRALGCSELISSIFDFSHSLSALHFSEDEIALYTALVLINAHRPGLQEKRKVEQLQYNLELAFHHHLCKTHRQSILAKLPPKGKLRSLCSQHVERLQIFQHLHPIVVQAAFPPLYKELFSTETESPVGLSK
human Peroxisome Proliferator-activated Receptor alpha (PPARa), PPARA (gene 5465), sequence (Q07869 whole entry, looked up, the tested form may be a part): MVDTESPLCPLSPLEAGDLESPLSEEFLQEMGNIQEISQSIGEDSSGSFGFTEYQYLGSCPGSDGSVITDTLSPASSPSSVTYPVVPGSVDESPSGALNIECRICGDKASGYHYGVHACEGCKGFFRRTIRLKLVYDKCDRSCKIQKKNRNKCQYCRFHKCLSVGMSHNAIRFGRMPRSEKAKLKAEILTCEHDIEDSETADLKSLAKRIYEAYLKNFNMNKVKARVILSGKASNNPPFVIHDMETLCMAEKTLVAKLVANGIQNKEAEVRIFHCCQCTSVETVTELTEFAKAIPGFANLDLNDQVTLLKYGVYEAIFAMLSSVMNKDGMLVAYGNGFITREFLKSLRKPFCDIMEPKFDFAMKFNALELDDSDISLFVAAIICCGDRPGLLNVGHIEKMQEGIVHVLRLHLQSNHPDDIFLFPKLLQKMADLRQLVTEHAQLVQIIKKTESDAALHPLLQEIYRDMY
human Retinoic Acid Receptor beta (RARb), RARB (gene 5915), sequence (P10826 whole entry, looked up, the tested form may be a part): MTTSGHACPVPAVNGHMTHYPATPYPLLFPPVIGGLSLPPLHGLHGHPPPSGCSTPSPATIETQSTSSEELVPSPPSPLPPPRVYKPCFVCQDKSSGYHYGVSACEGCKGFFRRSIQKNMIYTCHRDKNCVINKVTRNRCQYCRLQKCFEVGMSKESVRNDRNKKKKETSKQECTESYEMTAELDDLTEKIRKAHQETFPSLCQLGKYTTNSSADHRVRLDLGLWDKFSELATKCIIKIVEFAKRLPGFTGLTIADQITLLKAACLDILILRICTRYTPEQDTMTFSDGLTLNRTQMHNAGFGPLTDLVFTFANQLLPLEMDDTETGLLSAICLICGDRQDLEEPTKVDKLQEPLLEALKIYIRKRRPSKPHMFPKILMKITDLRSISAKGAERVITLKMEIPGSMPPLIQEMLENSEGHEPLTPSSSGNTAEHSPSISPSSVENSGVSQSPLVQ
human Retinoid X Receptor beta (RXRb), RXRB (gene 6257), sequence (P28702 whole entry, looked up, the tested form may be a part): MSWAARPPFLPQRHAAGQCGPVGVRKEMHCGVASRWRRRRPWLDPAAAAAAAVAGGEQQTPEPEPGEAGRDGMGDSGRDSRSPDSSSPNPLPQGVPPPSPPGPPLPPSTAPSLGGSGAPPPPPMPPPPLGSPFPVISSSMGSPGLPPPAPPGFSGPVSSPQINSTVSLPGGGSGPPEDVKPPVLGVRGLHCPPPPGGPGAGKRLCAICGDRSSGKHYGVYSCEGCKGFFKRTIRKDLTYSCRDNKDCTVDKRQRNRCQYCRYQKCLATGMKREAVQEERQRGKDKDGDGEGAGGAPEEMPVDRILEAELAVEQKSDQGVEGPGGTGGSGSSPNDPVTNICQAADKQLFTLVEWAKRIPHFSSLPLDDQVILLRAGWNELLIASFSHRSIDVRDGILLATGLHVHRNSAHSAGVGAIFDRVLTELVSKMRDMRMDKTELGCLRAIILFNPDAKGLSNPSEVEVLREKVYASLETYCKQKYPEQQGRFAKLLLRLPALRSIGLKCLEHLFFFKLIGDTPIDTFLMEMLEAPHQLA
Retinoic acid receptor RXR-alpha (Homo sapiens), sequence (P19793 whole entry, looked up, the tested form may be a part): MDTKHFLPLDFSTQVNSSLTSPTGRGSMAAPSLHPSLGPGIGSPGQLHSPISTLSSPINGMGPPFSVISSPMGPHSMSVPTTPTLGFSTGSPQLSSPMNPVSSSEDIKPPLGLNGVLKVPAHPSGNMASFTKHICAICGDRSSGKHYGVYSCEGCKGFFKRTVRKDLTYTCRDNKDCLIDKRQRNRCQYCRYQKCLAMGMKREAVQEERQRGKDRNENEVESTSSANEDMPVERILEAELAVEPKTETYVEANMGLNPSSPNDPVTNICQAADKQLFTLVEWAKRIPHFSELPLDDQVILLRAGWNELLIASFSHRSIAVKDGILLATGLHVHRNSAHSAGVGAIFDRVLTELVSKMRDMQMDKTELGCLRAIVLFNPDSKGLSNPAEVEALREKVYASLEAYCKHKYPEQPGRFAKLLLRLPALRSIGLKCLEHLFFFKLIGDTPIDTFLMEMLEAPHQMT

The AC50 is the concentration giving half of the maximal activity seen. Take `COc1ccc2cc(S(=O)(=O)N[C@H](CC(=O)N[C@H](Cc3ccc(CN4[C@H](C)CCC[C@@H]4C)cc3)C(=O)N(C)C(C)C)c3ccc4c(c3)OCO4)ccc2c1`: the compound was classed as inactive in experiment [1], in experiment [2], in experiment [4], in [5], in experiment [6] and in experiment [7]. In addition, the result in [12] was inactive. In addition, the AC50 in experiment [3] was 22 µM (active); in [8] it was 12.5 µM (active); in experiment [9], 8.16 µM (active); in experiment [10], 24.3 µM (active); in [11], 16.3 µM (active).

On to `O=C=NCCCCCCN=C=O`, for which the compound was classed as inactive in experiment [13], in experiment [2], in [3], in [4], in [5] and in experiment [14]. The outcome in experiment [15], in [6], in experiment [7], in experiment [8], in [9] and in experiment [10] was inactive. Moreover, the outcome in experiment [11] and in [12] was inactive.

For the compound `CCOC(=O)O[C@H](C)OC(=O)c1ccc2c(c1)cc(C(=O)NC1CCN(C(C)C)CC1)n2Cc1cc(-c2ccc(Cl)s2)on1`, the outcome in [1], in [4] and in experiment [5] was inactive. The AC50 is 8.99 µM (active) in experiment [2]; 1.77 µM (active) in experiment [3]; 7.05 µM (active) in [6]; 11 µM (active) in experiment [7]; 6.56 µM (active) in experiment [8]; 5.27 µM (active) in [9]. In addition, the values for the AC50 in experiment [10], in [11] and in experiment [12] were 7.08 µM (active), 6.77 µM (active) and 8.78 µM (active), respectively.

Consider `CC(=O)N1CCN(c2ccc(OC[C@H]3CO[C@](Cn4ccnc4)(c4ccc(Cl)cc4Cl)O3)cc2)CC1`, for which the result in experiment [2], in [4], in experiment [5], in [16], in experiment [6] and in experiment [7] was inactive. In addition, the concentration at half-maximal activity (AC50) in experiment [3] was 23.8 µM (active); in experiment [8], 31.9 µM (active); in [9], 26.4 µM (active); in experiment [10] it was 25.2 µM (active); in experiment [11], 31.3 µM (active); in experiment [12], 34.5 µM (active).

For `CO[C@H]1/C=C/O[C@@]2(C)Oc3c(C)c(O)c4c(O)c(c(/C=N/N5CCN(C)CC5)c(O)c4c3C2=O)NC(=O)/C(C)=C\C=C\[C@H](C)[C@H](O)[C@@H](C)[C@@H](O)[C@@H](C)[C@H](OC(C)=O)[C@@H]1C`, the call in experiment [13], in [2], in [17], in experiment [18], in experiment [3] and in [4] was inactive. Further, the result in experiment [16], in experiment [19], in experiment [20], in experiment [6], in [7] and in experiment [8] was inactive. The result in experiment [9], in experiment [10], in experiment [11] and in [12] was inactive.

Take `O=C(OCCCCCCOC(=O)c1ccccc1)c1ccccc1`: the result in experiment [13], in experiment [2], in experiment [17], in experiment [5], in experiment [16] and in [15] was inactive. The call in [20], in experiment [6], in experiment [7], in [8], in experiment [9] and in experiment [10] was inactive. Moreover, the outcome in [11] and in experiment [12] was inactive. Also, in experiment [3], the concentration at half-maximal activity (AC50) is 20.7 µM (active).
